Results reported in PubChem BioAssay AID1159580 (chemical genetic matrix, 2015).
Where “and” joins values, the source holds several entries; their conditions need not be identical. Equal values may be shown once. Among all 5,500 compounds or so, about 2,000 (36%) were called active. Another 18% or so got no clear call; they are omitted. No stated cut-off is given here; in the data, active means normalized growth mostly below about 0.91 (no sharp cut-off); inconclusive means no clear call, values can overlap the other calls; inactive means mostly above about 0.92. The list shows a part of the results.

Experiment: chemical genetic growth profiling, strain panel (AID 1159580);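 further: tested at 20 µM; growth read once vehicle control cultures reached saturation at 30 °C; 1 = growth at the plate median or of vehicle wells; lower values mean less growth of the strain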
Conditions: S. cerevisiae deletion strains, growth OD

Measured: normalized growth

C[C@@H]1CC[C@@]2(OC1)O[C@H]1CC3C4CC[C@H]5C[C@@H](O)CC[C@]5(C)C4CC[C@]3(C)[C@H]1[C@@H]2C (stereo not given in full)
inactive: locus YAL013W, strain DEP1, hits give low values 0.985 | locus YAL021C, strain ccr4, hits give low values 1.02 | locus YAL026C, strain drs2, hits give low values 1.01 | locus YAL030W, strain snc1, hits give low values 0.994 | locus YBL061C, strain skt5, hits give low values 1 | locus YBR009C, strain hhf1, hits give low values 0.99 | locus YBR021W, strain FUR4, hits give low values 1.11 | locus YBR023C, strain chs3, hits give low values 1 | locus YBR171W, strain sec66, hits give low values 0.994 | locus YBR229C, strain ROT2, hits give low values 0.988 | locus YBR231C, strain swc5, hits give low values 0.988 | locus YBR279W, strain paf1, hits give low values 0.996 | locus YCL011C, strain gbp2, hits give low values 0.994 | locus YCL016C, strain dcc1, hits give low values 0.998 | locus YCL029C, strain bik1, hits give low values 0.978 | locus YCL061C, strain MRC1, hits give low values 0.987 | locus YCL069W, strain vba3, hits give low values 1 | locus YCR088W, strain abp1, hits give low values 0.986 | locus YDL005C, strain med2, hits give low values 0.999 | locus YDL035C, strain GPR1, hits give low values 1.02 | locus YDL040C, strain nat1, hits give low values 0.998 | locus YDL074C, strain BRE1, hits give low values 1 | locus YDL101C, strain DUN1, hits give low values 0.983 | locus YDL134C, strain PPH21, hits give low values 0.972 | locus YDL185W, strain tfp1, hits give low values 0.954 | locus YDL192W, strain arf1, hits give low values 0.978 | locus YDR001C, strain nth1, hits give low values 0.997 | locus YDR069C, strain doa4, hits give low values 0.993 | locus YDR101C, strain arx1, hits give low values 1.01 | locus YDR137W, strain rgp1, hits give low values 1 | locus YDR159W, strain sac3, hits give low values 1 | locus YDR162C, strain NBP2, hits give low values 0.994 | locus YDR195W, strain ref2 0.989 | locus YDR297W, strain sur2, hits give low values 0.988 | locus YDR318W, strain mcm21, hits give low values 0.977 | locus YDR334W, strain swr1, hits give low values 0.993 | locus YDR335W, strain msn5, hits give low values 0.996 | locus YDR388W, hits give low values 0.981 | locus YDR392W, strain spt3, hits give low values 0.981 | locus YDR502C, strain sam2, hits give low values 0.992 | locus YEL003W, strain gim4, hits give low values 0.994 | locus YEL037C, strain rad23, hits give low values 0.989 | locus YEL061C, strain CIN8 (second series), hits give low values 0.992 | locus YER015W, strain faa2, hits give low values 0.996 | locus YER016W, strain bim1, hits give low values 0.998 | locus YER110C, hits give low values 0.969 | locus YER111C, strain swi4, hits give low values 0.994 | locus YER155C, strain BEM2 (second series), hits give low values 0.977 | locus YER155C, strain BEM2, hits give low values 0.999 | locus YER167W, strain BCK2, hits give low values 0.997 | locus YFR010W, strain ubp6, hits give low values 1 | locus YGL078C, strain dbp3, hits give low values 0.956 | locus YGL086W, strain mad1, hits give low values 0.993 | locus YGL167C, strain pmr1, hits give low values 0.999 | locus YGL173C, strain kem1, hits give low values 0.998 | locus YGL227W, strain vid30, hits give low values 0.987 | locus YGL240W, strain doc1, hits give low values 1.01 | locus YGL248W, strain PDE1, hits give low values 0.988 | locus YGL253W, strain hxk2, hits give low values 1 | locus YGR135W, strain pre9, hits give low values 0.941 | locus YGR252W, strain gcn5, hits give low values 1 | locus YHR013C, strain ard1, hits give low values 0.988 | locus YHR027C, strain rpn1, hits give low values 0.992 | locus YHR030C, strain SLT2, hits give low values 0.985 and 1 | locus YHR079C, strain IRE1 (second series), hits give low values 0.987 | locus YHR079C, strain IRE1, hits give low values 0.993 | locus YHR094C, strain hxt1, hits give low values 0.97 | locus YHR129C, strain ARP1, hits give low values 0.991 | locus YHR142W, strain chs7, hits give low values 1.03 | locus YHR200W, strain rpn10, hits give low values 0.997 | locus YIL066C, strain RNR3, hits give low values 1 | locus YIL073C, strain SPO22, hits give low values 0.892 | locus YIL125W, strain kgd1, hits give low values 0.979 | locus YIR030C, strain dcg1, hits give low values 0.977 | locus YJL092W, strain hpr5, hits give low values 0.99 | locus YJL095W, strain BCK1 (second series), hits give low values 0.989 | locus YJL095W, strain BCK1, hits give low values 0.979 and 0.99 | locus YJL115W, strain asf1, hits give low values 0.976 | locus YJL129C, strain trk1, hits give low values 0.977 | locus YJL134W, strain LCB3, hits give low values 0.993 | locus YJL154C, strain vps35, hits give low values 0.99 | locus YJL164C, strain tpk1, hits give low values 0.996 | locus YJL166W, strain qcr8, hits give low values 0.989 | locus YJL168C, strain set2, hits give low values 0.977 | locus YJL187C, strain SWE1 (second series), hits give low values 0.977
